These results are taken from ChEMBL document CHEMBL1157539, “Thousands of chemical starting points for antimalarial lead identification” (Nature, 2010).

Format in all cases: functional
Test [1] deals with Plasmodium falciparum. Briefly: GSK_TCMDC: Inhibition of Plasmodium falciparum 3D7 in whole red blood cells, using parasite LDH activity as an index of growth. Test compounds present at 2uM.
Test [2] has as its system Plasmodium falciparum. Briefly: GSK_TCMDC: Inhibition of Plasmodium falciparum Dd2 in whole red blood cells, using parasite LDH activity as an index of growth. Test compounds present at 2uM.
Test [3] has as its system HepG2. Briefly: GSK_TCMDC: Percent inhibition of human HepG2 cell line. Test compounds present at 10uM.

Usually Inhibition stands for how much of the control response was suppressed. A lower Inhibition goes with a weak effect. For the compound `COc1cc(CC(C)NCC(O)c2cccc(C(F)(F)F)c2)ccc1OCc1ccccc1` (stereo not given), the Inhibition in test [1] came to 93%; in test [2], 71%; in test [3], 2%.

Regarding `COC(=O)c1ccc(CC(C)NCC(O)c2cccc(Cl)c2Cl)cc1.Cl` (stereo not given), the figures for the Inhibition in test [1], in test [2] and in test [3] were 98%, 98% and 0%, respectively.

In the case of `CCCCn1c(C)c(C(=O)OCC)c2cc(OC(C)=O)c(Br)cc21`, the Inhibition in test [1] is 98%; in test [2], 79%; in test [3], 0%.

Consider `O=C1c2ccccc2CCC1CCN1CC=C(c2c[nH]c3ccccc23)CC1` (stereo not given), for which the Inhibition in test [1] came out at 89%; in test [2] it was 83%; in test [3], 5%.

As for `O=C(NCCC1CCN(CCc2c[nH]c3ccccc23)CC1)Nc1ccc(Cl)c(Cl)c1`, the Inhibition was 100% in test [1], 5% in test [2] and 18% in test [3].

For `Cc1cc(N(C)C2CCN(C)CC2)nc(Nc2ccc(Br)cc2)n1`, the figures for the Inhibition in test [1], in test [2] and in test [3] were 100%, 92% and 0%, respectively.

On to `CC[C@H]1CN2CC[C@@H]1C[C@H]2[C@H](O)c1cc(N2CCC(O)(c3ccc(Cl)cc3)CC2)nc2ccc(OC)cc12`, for which the Inhibition was 100% in test [1], 98% in test [2] and 21% in test [3].

In the case of `CC[C@H]1CN2CC[C@H]1C[C@H]2[C@H](O)c1cc(N2CCCC2)nc2ccc(OC)cc12`, the values for the Inhibition in test [1], in test [2] and in test [3] were 98%, 100% and 0%, respectively.

Turning to `CC[C@H]1CN2CC[C@@H]1C[C@H]2[C@H](O)c1cc(-c2ccccc2)nc2ccc(O)cc12.Cl`, the values for the Inhibition in test [1], in test [2] and in test [3] were 99%, 99% and 14%, respectively.

With `Cl.Cl.c1ccc2c(NCCCCCCNc3c4ccccc4nc4ccccc34)c3ccccc3nc2c1`, the figures for the Inhibition in test [1], in test [2] and in test [3] were 99%, 80% and 60%, respectively.
